Source: PubChem BioAssay (National Center for Advancing Translational Sciences (NCATS))
JMJD2A Tudor: qHTS Assay for Inhibitors of JMJD2A-Tudor Domain | Lysine-specific demethylase 4A (Homo sapiens), O75164 | AlphaScreen JMJD2A-Tudor / H3K4me3 peptide binding | Potency, µM (top dose mostly 114 µM), for the others: at the highest dose activity change, negative = inhibition, hits mostly inhibitors | 390,000 tested, 4.4% active; further: potency means the concentration at half of the fitted maximal effect; on the % scale 0 is the no-effect control and ±100 the full control effect; nearly all actives have a fitted effect of over 50% in size
BAZ2B block: qHTS Assay for Inhibitors of BAZ2B; Bromodomain adjacent to zinc finger domain protein 2B (Homo sapiens), Q9UIF8; AlphaScreen BAZ2B-H3K14Ac peptide displacement; Potency, µM (series often up to 114 µM), without a hit: top-dose activity change, negative = inhibition, actives largely listed as inhibitors; 360,000 tested, 4.4% active; further: potency means the concentration at half of the fitted maximal effect; on the % scale 0 is the no-effect control and ±100 the full control effect; nearly all actives have a fitted effect of over 60% in size
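BAZ2B 50 nM plus b-H3(5-23)K14Ac 50 nM, PBS pH 7.4/0.01% Tween-20, 30 min RT; compound added (max 110 uM), 30 min RT; streptavidin donor/Ni-chelate acceptor beads 10 ug/mL final, 20 min dark; AlphaScreen read.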
Six1-Eya2 inh: qHTS Assay for Inhibitors of the Six1/Eya2 Interaction. Homeobox protein SIX1 (Homo sapiens) + Protein phosphatase EYA2 (Homo sapiens), …. AlphaScreen GST-Six1/His-Eya2 binding, biochemical; active compounds read low. activity change, % (test concentration not listed). 360,000 tested, 0.56% active; in the data active means activity change below about -65%; inconclusive means mostly about -30% to -63%; further: on the % scale 0 is the no-effect control and ±100 the full control effect
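AlphaScreen with GST-Six1 and His-Eya2 (5X mix: 250 nM and 500 nM), glutathione donor and nickel acceptor beads; buffer 50 mM Tris pH 8.0, 300 mM NaCl, 1 mM TCEP; 1 h at 37 C in the dark.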
TDP1 block: qHTS Assay for Inhibitors of Tyrosyl-DNA Phosphodiesterase (TDP1) | Tyrosyl-DNA phosphodiesterase 1 (Homo sapiens), Q9NUW8 | recombinant TDP1, AlphaScreen DNA substrate cleavage | Potency, µM (highest dose often 130 µM), inactives show top-dose activity change, negative = inhibition, actives largely listed as inhibitors | 350,000 tested, 0.28% active; further: potency means the concentration at half of the fitted maximal effect; on the % scale 0 is the no-effect control and ±100 the full control effect; nearly all actives have a fitted effect of over 40% in size
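Signal: AlphaScreen proximity between streptavidin donor and anti-FITC acceptor beads on intact substrate. Reaction: Tdp1 1 nM, substrate 15 nM final, 5 min RT after 15 min compound preincubation.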
HP1b chromo inh: HTS for Inhibitors of HP1-beta Chromodomain Interactions with Methylated Histone Tails. Potency, µM (doses to about 114 µM), for the others: at the highest dose activity change, negative = inhibition, most hits filed as inhibitors. AlphaScreen HP1-beta / biotin-H3K9me3 peptide binding. 390,000 tested, 0.56% active. Chromobox protein homolog 1 (Homo sapiens), P83916; further: potency means the concentration at half of the fitted maximal effect; nearly all actives have a fitted effect of over 70% in size
Target sequence (P83916 whole entry, looked up): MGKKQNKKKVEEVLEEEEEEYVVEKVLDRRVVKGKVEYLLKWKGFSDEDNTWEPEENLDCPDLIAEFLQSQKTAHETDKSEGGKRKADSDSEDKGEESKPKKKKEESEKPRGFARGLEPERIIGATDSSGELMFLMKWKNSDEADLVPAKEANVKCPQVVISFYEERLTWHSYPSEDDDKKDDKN
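HP1-beta protein (50 nM final) preincubated 30 min at room temperature with biotinylated H3(1-18)K9me3 peptide (50 nM) in PBS pH 7.4, 0.01% Tween-20, then compound added for 30 min. AlphaScreen streptavidin donor/nickel chelate acceptor beads (10 ug/mL final), 30 min dark, luminescence read.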
CtBP-E1A inh: qHTS Assay for Inhibitors of the CtBP/E1A Interaction; CtBP / adenovirus E1A interaction (AlphaScreen); 340,000 tested, 0.49% active; activity change, % (no concentration beside the values); AlphaScreen GST-E1A/His-CtBP binding, 1536-well; active compounds read low; in the data active means activity change below about -65%; inconclusive means mostly about -30% to -63%; further: on the % scale 0 is the no-effect control and ±100 the full control effect
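Steps: dispense buffer (Tris pH 8.0, NaCl 300 mM, TCEP 1 mM, BSA, Tween 20); add 5X protein mix (GST-E1A, His-CtBP, 125 nM each); pin 23 nL compound; 2 h at 37 °C, dark; add 5X beads (50 ug/mL); 1 h; read.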
Numbers without * were called inactive; ? = inconclusive; . = not tested or not shown; [ ] = remark or other dose. In the library only some 5.3% were active in any assay of this set; here they are far more common. Unless noted, the call rests on the fitted dose curve; in most records, active means well fitted inhibition curve with a large enough effect; inconclusive means small, poorly fitted or top-dose-only effect; inactive means no such curve, though single readings can be large or run the other way.

SMILES | JMJD2A Tudor | BAZ2B block | Six1-Eya2 inh | TDP1 block | HP1b chromo inh | CtBP-E1A inh
O=C(O)c1cc(O)ccc1N=Nc1ccccc1 | 14% | -9% | -1 | . | 42% | .
Cc1ccc(N2CCN(C(=O)CCc3c(C)nc4ncnn4c3C)CC2)c(C)c1 | -12% | -14% | . | -5% | 24% | .
O=C1C(C2=C(O)c3ccccc3C2=O)=Nc2ccccc21 | 32µM* | 40µM* | -26 | 11% | ? | -8
C/C(CCN1CCCc2nc(C)c(C)cc21)=N\O[C@@H](C)CN1CCCc2nc(C)c(C)cc21 | . | . | . | 7%[21 µM] | . | .
CCS(=O)(=O)c1nc(NC(C)=O)n[nH]1 | 6%[11.4 µM] | 50µM* | 3 | -3% | 0% | -8
COc1cccc(NC(=O)CSc2nn3c(=O)c(C)nnc3s2)c1 | ? | 6% | -77* | 4% | 71% | -99*
CN(C)c1ccc(-c2nc3ccccc3n2C)cc1 | -35% | ? | -4 | 7% | 1% | 45
COc1cc(C2CC(=O)Oc3c(C(C)C)ccc(C)c32)cc(OC)c1OC (stereo unspecified) | . | . | . | 5% | . | .
CC1CN(C(=O)Nc2ccc(C(=O)NCCc3ccc(Cl)cc3)cc2)c2ccccc2S1 (stereo unspecified) | -10% | -1% | . | 0% | 25% | .
CCN(CC)c1ccc(/C=N/N2CCN(Cc3cccc4ccccc34)CC2)c(O)c1 | 7.1µM* | ? | ? | 12% | ? | ?
CCOc1ccc(CC(=O)NCCS(=O)(=O)N2CCN(c3ccccc3OC)CC2)cc1 | -12% | -3% | . | -2% | 11%[57 µM] | .
COc1ccc(CNCC(=O)Nc2sccc2C#N)cc1 | -7%[11.4 µM] | 50µM* | 19 | 5% | 22% | .
COc1ccc(C2=CC3=C(Br)C(=O)C(C)(OC(=O)c4cccs4)C(=O)C3=CO2)cc1 (stereo unspecified) | 28µM* | . | -10 | 2% | ? | -6
Cc1nn(C(C)C(=O)N2CCN(c3ccc(Cl)cc3)CC2)c(=O)c2cc3occc3n12 (stereo unspecified) | ? | ? | . | 3% | -11% | .
CCC(C)(C)NC(=S)Nc1ccccc1C | -16% | -16% | 4 | 6% | 33% | 4
O=C(c1cccc(F)c1)N1CCC(N2CCCCCC2)CC1 | 2.2µM* | 56µM* | 3 | . | ? | 4
COc1cccc(-c2nn3c(-c4ccccn4)nnc3s2)c1 | 79µM* | 59% | ? | 6% | 63% | ?
COc1ccc(CNC(=O)CCc2nnc3n(CC(C)C)c(=O)c4ccccc4n23)cc1 | -9% | -1% | . | 1% | 21% | .
CCCN1C(=O)c2cc(C(=O)O)ccc2C1O (stereo unspecified) | 89µM* | 56µM* | -2 | 0% | 18% | 3
Cc1cccnc1Nc1nc(-c2ccc(O)cc2O)cs1 | 14µM* | ? | -15 | 7% | -34% | -9
Nc1c(-c2ccccc2)cc[nH]c1=O | 8.9µM* | . | . | 5% | . | .
CC(=O)c1ccc(OC2C(O)COC2/C=C/c2ccc(Cl)cc2)cc1 (stereo unspecified) | . | . | . | 9%[21 µM] | . | .
c1ccc(P(c2ccccc2)c2cnc3ccccn23)cc1 | ? | . | . | 4% | . | .
COC(=O)C/C=C/[C@@H](C)[C@H](NC(=O)OCC(Cl)(Cl)Cl)c1cccc(OC)c1 | . | . | . | 5% | . | .
NC(c1csc(Nc2cc(Oc3ccccc3)ncn2)n1)C1CCCCC1 (stereo unspecified) | . | . | -13 | . | . | -12
SMILES | JMJD2A Tudor | BAZ2B block | Six1-Eya2 inh | TDP1 block | HP1b chromo inh | CtBP-E1A inh
COCCCNC(=O)N1CCN(c2nnc(C)c3c(C)n(-c4ccc(Cl)cc4)nc23)CC1 | -17% | -2% | . | 5% | 15% | .
COc1ccc(C2C(C(=O)c3ccc(C)o3)=C(O)C(=O)N2Cc2cccnc2)cc1 (stereo unspecified) | 35µM* | -17% | 9 | 7%[0.0935 µM] | 16% | -6
COC(=O)c1[nH]c(C)c(/C(O)=C2\C(=O)C(=O)N(CCCN3CCOCC3)C2c2ccccn2)c1C (stereo unspecified) | ? | 50µM* | -3 | 3% | 36% | -1
O=C(N/N=C/C(Cl)=C\c1ccccc1)c1ccco1 | -6% | -11% | -14 | 1% | 15% | -77*
COc1ccc(OC)c(-n2c(C)ccc2-c2ccc(S(C)(=O)=O)cc2)c1 | ? | 45µM* | -17 | 3% | -11% | -2
CCOC(=O)c1ccccc1NC(=O)c1ccc2nc[nH]c2c1 | -23% | -5% | -10 | . | 23% | -3
O=C(NCC1CCCO1)c1sc(=S)n2c1[nH]c(=O)c1ccc(C(=O)N3CCCCC3)cc12 (stereo unspecified) | ? | ? | -28 | 2% | -24% | ?
O=c1[nH]c(-c2ccc(F)cc2)nc2c1sc(=S)n2-c1ccccc1 | ? | 50µM* | 3 | -3% | 18% | -1
O=C(CSc1ccc(-c2ccccn2)nn1)NCc1ccc(Cl)cc1 | ? | 14µM* | ? | 3% | 26% | -70*
Cc1[nH]c(=O)[nH]c(=O)c1S(=O)(=O)Nc1cccc(Cl)c1C | 1% | -1% | . | 2% | 24% | .
O=C(N1CCc2cc([S+](=O)([O-])N3CCN([S+](=O)([O-])c4c(F)cccc4F)CC3)ccc2C1)C(F)(F)F | -18% | . | . | . | . | .
CC1CCN(S(=O)(=O)c2ccc3[nH]ccc3c2)CC1 | -7% | 2% | . | -5% | 38% | .
CC(C)(C)C(=O)Nc1nnc2n1CCS2 | -10% | -1% | . | 2% | 15%[57 µM] | .
Cc1ccc(OCCCCn2ccnc2)c(Cl)c1 | ? | -38% | -4 | 12% | -1% | -6
CC(=O)NC1Sc2ccccc2N=C1c1ccccc1 (stereo unspecified) | 50µM* | -4% | 0 | 10% | ? | 10
COc1cccc(CNCc2cccn2-c2nnc(N3CCN(c4ccccc4)CC3)s2)c1 | 50µM* | ? | . | 8% | -23% | .
CCN(Cc1ccncc1)C(=O)c1cc(COc2ccc(F)cc2Cl)on1 | -18% | -6% | 3 | 3% | 9% | 0
CC1CCC2C(=O)N3C(CCC(C)[C@@H]3c3ccc(Br)cc3)C(=O)N2C1c1ccc(Br)cc1 (stereo partly specified) | . | . | . | 9%[21 µM] | . | .
Cc1cc2c(cc(C(=O)NCc3cccnc3)n2Cc2ccc(Cl)cc2)o1 | 50µM* | ? | -7 | 11% | -22% | -11
